Compound activity from PubChem BioAssay.
Glyco luc inh = N-linked glycosylation inhibition | reporter increase, % at 12.5 µM | D54 ERlucT glycosylation luciferase reporter, 24 h; percent of 100 nM tunicamycin response | actives 0.23% (n = 360,000);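 active means mean luciferase reporter signal, scaled so untreated is 0 and the glycosylation-blocking control 100, at or above a set limit in every replicate; inconclusive means mean reaches the limit but not every replicate does; inactive means mean below the limit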;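 further: luciferase carries N-glycosylation sites so blocking glycosylation raises the light; 0% = median of neutral control wells and 100% = median of 100 nM tunicamycin wells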
esBAF inh = SWI/SNF esBAF complex inhibition; mouse ES cells, Bmi1-luciferase knock-in reporter, 24 h; 100% = twice the neutral-well signal; reporter increase, % at 12.5 µM; actives 2% (n = 350,000); in the data active means activation above about 40%; inconclusive means no clear call, values can overlap the other calls;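 further: 0% = median of the plate's neutral control wells and 100% = double that signal; a rise in the Bmi1 reporter signal indicates esBAF inhibition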
Vif inh = blocks HIV Vif function; HEK293T cells, Vif self-association by quenched fluorescence, imaging, 24 h; inhibition, % at 7.49 µM; actives 0.35% (n = 340,000); AID 602346; in the data active means inhibition above about 50%, passing the limit was not always enough; inconclusive means no clear call, values can overlap the other calls; inactive means below about 31%
PvdQ acylase = P. aeruginosa PvdQ acylase inhibition; purified PvdQ acylase, fluorescence plate reader; actives 0.063% (n = 340,000); AID 488965; inhibition, % at 10 µM; in the data active means inhibition above about 30%, passing the limit was not always enough; inconclusive means no clear call, values can overlap the other calls;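 further: 0% = vehicle neutral wells and 100% = reference inhibitor wells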
MITF act = MITF TRPM1 promoter activation in melanoma cells | actives 0.75% (n = 300,000) | SK-MEL-5 TRPM1-promoter luciferase, 24 h; % of positive control, neutral wells = 0 | AID 588334 | activation, % at 12.5 µM;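 active means mean activation of at least 80% with every replicate also reaching 80%; inconclusive means mean reaches 80% but some replicate falls short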;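 further: 0% = neutral control wells and 100% = parthenolide positive control wells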
Wnt act = Wnt/beta-catenin pathway activation | actives 1.2% (n = 300,000) | activation, % at 9.35 µM | Wnt/beta-catenin reporter cell assay, activator, plate reader | AID 743398; in the data active means activation above about 30%, passing the limit was not always enough; inconclusive means no clear call, values can overlap the other calls;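 further: 0% = neutral control wells and 100% = positive control wells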
Active calls of the source: *. In the library only some 2.9% were active in any assay of this set; here they are far more common.

Cc1cc(=O)oc2cc(OCc3cc4c(cc3Cl)OCO4)ccc12 was read as Glyco luc inh 1.6, esBAF inh -7.1, Vif inh 40.1*, PvdQ acylase -5.1 and MITF act 16.7.
O=C(c1ccccc1)c1ccccn1 was read as Glyco luc inh 0.0, Vif inh 6.4, PvdQ acylase -12.7, MITF act 0.4 and Wnt act -1.7.
For CN(C)c1ccc(NC(=O)Nc2ccc3snnc3c2)cc1 the results were Glyco luc inh 0.6, esBAF inh 68.7*, Vif inh -6.3, PvdQ acylase -10.8 and MITF act 65.2.
Cc1ccccc1C(=O)Nc1ccc2c(c1)CCCN2C(=O)c1cccs1 was read as Glyco luc inh -10.7, esBAF inh 5.9, Vif inh -8.6, PvdQ acylase -11.7, MITF act -7.2 and Wnt act -3.8.
N#Cc1ccc(-c2ccc3c(c2)[C@@H]2[C@@H](CCN2C(=O)c2ccccc2F)[C@@H](CO)N3)cc1 was read as esBAF inh -3.9.
Screening COc1ccc(C(=O)OCC(=O)c2ccc[nH]2)cc1 returned Glyco luc inh 2.5, esBAF inh 51.3*, Vif inh 4.7, PvdQ acylase -2.1, MITF act 76.5 and Wnt act 26.0.
For COc1cc(/C=C2/C(=N)N3C(SC)=NSC3=NC2=O)ccc1OC(=O)c1ccco1 the results were Glyco luc inh 0.8, esBAF inh 46.0*, Vif inh -3.2, PvdQ acylase -17.3, MITF act 22.5 and Wnt act 8.2.
`CCCNC(=O)N1C[C@@H](O)COC[C@@H]2O[C@@H](CC(=O)N3CCOCC3)CC[C@H]21` gave esBAF inh -1.9.
`COc1ccccc1Nc1nc(Cl)nc(NC(C)(C)C)n1` gave Glyco luc inh -1.1, Vif inh -3.5, PvdQ acylase 1.2, MITF act -6.2 and Wnt act -0.3.
Screening COc1ccc(NC(=O)n2ncc3c(C)cccc32)cc1 returned Glyco luc inh -2.5, esBAF inh 39.0, Vif inh -4.0, PvdQ acylase -16.9, MITF act 38.0 and Wnt act 39.2*.
Screening Fc1ccccc1-c1nc2ccccc2[nH]1 returned Glyco luc inh -3.4, Vif inh -1.5, PvdQ acylase 3.0, MITF act 84.9* and Wnt act 55.9*.
`Cc1ccc(NC(CC(=O)c2ccccc2)C(=O)O)cc1Cl` (stereo unspecified) gave Glyco luc inh -12.5, Vif inh -0.6, PvdQ acylase -5.9, MITF act 73.4 and Wnt act 52.9*.
Screening CC1(C)CC(=O)c2c(O)cc(OCc3ccc([N+](=O)[O-])cc3)cc2O1 returned Glyco luc inh -3.7, esBAF inh 47.4*, Vif inh -0.8, PvdQ acylase -7.4 and MITF act 78.3.
For O=C(NC1CCCCC1)N(c1ccccc1)c1nnc(-c2cccc([N+](=O)[O-])c2)s1 the results were Glyco luc inh -2.0, esBAF inh 66.0* and Wnt act 12.5.
For OC(c1cccc(Cl)c1)c1nccc2ccccc12 (stereo unspecified) the results were Glyco luc inh -1.2, esBAF inh 1.6, Vif inh 19.0, PvdQ acylase 35.5* and Wnt act -0.7.
For CC(C)NC(=O)Nc1ccc2c(c1)C(=O)N([C@@H](C)CO)C[C@@H](C)[C@@H](CN(C)CC1CCCCC1)O2 the results were esBAF inh -1.0.
O=C1c2ccccc2C(O)N1Cc1cccs1 (stereo unspecified) was read as Glyco luc inh 3.0, esBAF inh -6.8, Vif inh -2.6, PvdQ acylase -3.5, MITF act 0.8 and Wnt act -1.5.
